Screening results: PubChem, several laboratories
In the library only some 2.5% were active in any assay of this set; here they are far more common.
UBC13 inh: human UBC13 polyubiquitination inhibition; P61088; UBC13 polyubiquitin chain formation, TR-FRET; 0.47% of 330,000 active; inhibition, % at 20 µM; in the data active = inhibition above about 45%, passing the limit was not always enough
MEKK2mut PB1 HTS: signal of MEK5 binding to mutant human MEKK2 PB1 domain. 0.35% of 290,000 active. AID 1530. percent response, % at 10 µM. bead flow cytometry, Alexa488-MEK5 binding to MEKK2 mutant; in the data active = percent response above about 24%, passing the limit was not always enough
MEKK3 PB1 HTS: modulators (inhibitors or enhancers) of MEK5 binding to human MEKK3 PB1 domain; Q99759; bead-based flow cytometry, Alexa488-MEK5 binding to MEKK3; actives lie on both sides; 0 = blocked by unlabeled MEK5, 100 = vehicle; binding response (% of control), % at 10 µM; 1.4% of 290,000 active; AID 1529;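 active = binding response more than 3 SD above or below the average of its plate-row segment, actives on both sides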;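 note: Alexa488 bead fluorescence after subtracting the streptavidin-only scavenger bead signal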
Target sequence (Q99759 whole entry, looked up, the tested form may be a part): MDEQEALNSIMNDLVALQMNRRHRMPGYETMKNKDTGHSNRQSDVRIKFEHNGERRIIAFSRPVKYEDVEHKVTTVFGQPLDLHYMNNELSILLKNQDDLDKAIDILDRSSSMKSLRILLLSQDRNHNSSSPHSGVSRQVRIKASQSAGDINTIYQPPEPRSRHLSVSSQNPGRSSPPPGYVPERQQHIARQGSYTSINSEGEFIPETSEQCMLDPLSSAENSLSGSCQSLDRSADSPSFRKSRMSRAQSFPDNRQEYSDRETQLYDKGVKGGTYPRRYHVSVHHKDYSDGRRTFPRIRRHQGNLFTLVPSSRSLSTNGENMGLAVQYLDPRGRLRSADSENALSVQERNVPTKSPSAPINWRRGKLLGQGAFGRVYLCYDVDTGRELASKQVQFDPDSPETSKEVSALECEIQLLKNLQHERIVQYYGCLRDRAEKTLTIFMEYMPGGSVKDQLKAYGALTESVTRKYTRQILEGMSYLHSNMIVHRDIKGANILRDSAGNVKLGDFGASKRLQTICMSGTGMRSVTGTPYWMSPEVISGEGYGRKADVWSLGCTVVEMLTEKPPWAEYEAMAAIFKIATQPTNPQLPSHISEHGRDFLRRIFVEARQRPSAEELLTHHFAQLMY
Rce1 inh: inhibitors of yeast Ras-converting enzyme | Q03530 | yeast membranes, quenched prenylated peptide cleavage fluorescence | calls only | 0.27% of 290,000 active | AID 2563;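 active = fall in fluorescence gain of 50% or more versus controls, with final raw signal at or below 3038400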
MEKK2 WT-MEK5: raises or lowers MEK5 binding to wildtype human MEKK2 PB1 domain | Q9Y2U5 | bead flow cytometry, Alexa488-MEK5 binding to MEKK2 WT; actives lie on both sides | binding response (% of control), % at 10 µM | 1.1% of 290,000 active; in the data active = binding response below about 67% or above about 130%
MEKK2wt confirm: raises or lowers MEK5 binding to wildtype human MEKK2, retest. binding response (% of control), % at 10 µM. shares compounds with MEKK3 PB1 HTS. bead flow cytometry, Alexa488-MEK5 binding to MEKK2 WT; actives lie on both sides. 2.4% of 5,900 active; in the data active = binding response below about 16% or above about 210%; inactive = in between
MEKK2mut-MEK5: signal of MEK5 binding to mutant human MEKK2, retest | shares compounds with MEKK3 PB1 HTS | bead flow cytometry, Alexa488-MEK5 binding to MEKK2 mutant | percent response, % at 10 µM | 2% of 5,900 active; in the data active = percent response mostly above about 71%, no sharp cut-off; inactive = mostly below about 38%;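 note: higher means compound restores mutant binding toward wildtype level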
MEKK3 confirm: MEKK3-MEK5 PB1 inhibition, single concentration confirmation; 1.8% of 5,900 active; bead flow cytometry, Alexa488-MEK5 binding to MEKK3; hits give low values; binding response (% of control), % at 10 µM; AID 1894; shares compounds with MEKK3 PB1 HTS;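 active = binding response below 72% of control, or above a set upper limit, though filed actives all read lower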;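 note: lower values mean stronger disruption of MEK5 binding to MEKK3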
Large screens that a line does not name were inactive (follow-up assays come after a bar, where shown); [ ] = another dose, or the depositor's remark.

O=C1CN(C(=O)NCC(=O)N[C@H](C(=O)O)c2ccccc2)c2ccccc2N1	none
CCN(CC)C(=O)CSc1nc(OC)cc(=O)[nH]1	none
CC(NC(=S)NCCc1ccccc1)C(c1cccs1)N1CCN(Cc2ccccc2)CC1 (configuration not stated)	MEKK2 WT-MEK5 138 | MEKK2wt confirm inactive | MEKK2mut-MEK5 inactive | MEKK3 confirm inactive
Cc1c(C(=O)N/N=C/c2ccc(O)c(Br)c2)sc(N)c1C#N	MEKK3 PB1 HTS 132 (no result: UBC13 inh, Rce1 inh) | MEKK2wt confirm inactive | MEKK2mut-MEK5 inactive | MEKK3 confirm inactive
S=C(NCC1CCCO1)NC12CC3CC(CC(C3)C1)C2 (configuration not stated)	MEKK3 PB1 HTS 4.0[inhibitor], MEKK2 WT-MEK5 6.0[inhibitor] | MEKK2wt confirm inactive | MEKK2mut-MEK5 inactive | MEKK3 confirm inactive
O=C(Nc1cccc(-c2cccc(F)c2)c1)C1CCN(Cc2ccco2)CC1	none
Cc1cccc(N2CCN(C(=O)CN3C(=O)C4CC=CCC4C3=O)CC2)c1C (configuration not stated)	MEKK3 PB1 HTS 67.0[inhibitor] | MEKK2wt confirm inactive | MEKK2mut-MEK5 inactive | MEKK3 confirm inactive
COc1ccc(Nc2nc(N)nc(CSc3nc(C)cc(C)n3)n2)cc1	none
O=C(NCCCn1ccnc1)c1ccc(C(F)(F)F)cc1	none
CC(NC(=O)COC(=O)c1ccc2c(c1)S(=O)(=O)N=C1CCCCCN12)C12CC3CC(CC(C3)C1)C2 (configuration not stated)	none
CN(/N=C/c1ccncc1)c1cnc2ccccc2n1	MEKK3 PB1 HTS 74[inhibitor] | MEKK2wt confirm inactive | MEKK2mut-MEK5 inactive | MEKK3 confirm inactive
N#Cc1nc(-c2ccc(F)cc2)oc1N1CCN(C(=O)c2ccco2)CC1	none
O=C(C[n+]1cc(-c2ccccc2)n2c1CCC2)Nc1nc(-c2ccccc2)cs1	MEKK2 WT-MEK5 166.0 | MEKK2wt confirm inactive | MEKK2mut-MEK5 inactive | MEKK3 confirm inactive
Cc1c(C#N)c(N=CN(C)C)c(C(=O)c2ccc(Br)cc2)n1-c1ccccc1	MEKK2 WT-MEK5 69.0[inhibitor] | MEKK2wt confirm inactive | MEKK2mut-MEK5 inactive | MEKK3 confirm inactive
CCOC(=O)N1CCC(N2CCCC(CO)(Cc3cccc(Cl)c3)C2)CC1 (configuration not stated)	none
Cc1cccc(C(=O)OCc2cnc(Cl)s2)c1	MEKK3 PB1 HTS 15.0[inhibitor], MEKK2 WT-MEK5 25.0[inhibitor] | MEKK2wt confirm inactive | MEKK2mut-MEK5 inactive | MEKK3 confirm inactive
CCOC(=O)C1CCN(C(=O)CCS(=O)(=O)c2ccc3c(c2)CCN3C(C)=O)CC1	MEKK3 PB1 HTS 126 | MEKK2wt confirm inactive | MEKK2mut-MEK5 inactive | MEKK3 confirm inactive
CSc1nc(C)c(Oc2ccccc2)c(=O)n1C	MEKK3 PB1 HTS -1.0[inhibitor], MEKK2 WT-MEK5 -1.0[inhibitor] | MEKK2wt confirm inactive | MEKK2mut-MEK5 inactive | MEKK3 confirm inactive
Cc1ccc(C2=NN(S(=O)(=O)c3ccccc3)C(c3ccccc3O)C2)cc1 (configuration not stated)	MEKK2mut PB1 HTS 161.0, MEKK3 PB1 HTS 14.0[inhibitor] (no result: UBC13 inh, MEKK2 WT-MEK5) | MEKK2wt confirm inactive | MEKK2mut-MEK5 inactive | MEKK3 confirm inactive
CC1(c2ccc3ccccc3c2)NC(=O)N(CC(=O)N2CCN(c3ccccc3O)CC2)C1=O (configuration not stated)	none
COc1ccccc1CNC(=O)c1cn(C)c2ccc(S(=O)(=O)N3CCCCC3)cc2c1=O	MEKK2mut PB1 HTS 192 | MEKK2wt confirm inactive | MEKK2mut-MEK5 inactive | MEKK3 confirm inactive
O=C(Nc1cccc(-c2cccc(F)c2)c1)C1CCN(C2CCC2)CC1	MEKK2 WT-MEK5 146 | MEKK2wt confirm inactive | MEKK2mut-MEK5 inactive | MEKK3 confirm inactive
Cc1ccc(-c2cc(C(=O)N3CCCCC3)c3ccccc3n2)cc1C	none
Cc1ccnc(NC(=O)/C=C/c2cccs2)c1	MEKK2mut PB1 HTS 58, MEKK2 WT-MEK5 178 | MEKK2wt confirm inactive | MEKK2mut-MEK5 inactive | MEKK3 confirm inactive
COc1ccc(-c2nn(-c3ccccc3)cc2/C=N/O)cc1OC	none
COC(CNC(=O)C1CC(=O)N(CCc2ccc(C)cc2)C1)OC (configuration not stated)	none
CCn1ccnc1CN(C)Cc1cn(-c2ccc(C)cc2)nc1-c1cccc(C)c1	MEKK2 WT-MEK5 138 | MEKK2wt confirm inactive | MEKK2mut-MEK5 inactive | MEKK3 confirm inactive
C[C@H](NC(=O)c1ccc2ccccc2c1)C(=O)N1CCC2(CC1)NCCc1[nH]cnc12	none
CCOc1nc(N(C)C)nc(-n2nnc(C(C)=O)c2C)n1	none
O=C(Nc1ccc(Cl)cn1)c1ccc2[nH]c(=O)c(=O)[nH]c2c1	none
O=C(Cc1cc(=O)oc2cc(O)ccc12)NC(Cc1ccc(Cl)cc1)C(=O)O (configuration not stated)	Rce1 inh inconclusive
O=C(Nc1ccnn1C1CCN(Cc2ccc(OC(F)F)cc2)CC1)C1CCCC1	MEKK2 WT-MEK5 135 (no result: Rce1 inh) | MEKK2wt confirm inactive | MEKK2mut-MEK5 inactive | MEKK3 confirm inactive
Cc1cc2ccccc2n1CCNC(=O)c1ccc(S(=O)(=O)N2CCOCC2)cc1	MEKK3 PB1 HTS 57[inhibitor] (no result: MEKK2 WT-MEK5) | MEKK2wt confirm inactive | MEKK2mut-MEK5 inactive | MEKK3 confirm inactive
Cc1ccc(C)c(S(=O)(=O)N(C)C2(C)CCS(=O)(=O)C2)c1 (configuration not stated)	none (no result: MEKK2mut PB1 HTS, MEKK3 PB1 HTS, MEKK2 WT-MEK5)
Cc1ccccc1NC1=NC(=S)N(CC(N)=O)C12CCOC(C)(C)C2 (configuration not stated)	MEKK3 PB1 HTS 47.0[inhibitor] | MEKK2wt confirm inactive | MEKK2mut-MEK5 inactive | MEKK3 confirm inactive
CCOc1ccc(N(C(=O)Nc2ccccc2)C2=NCCC2)cc1	none
Cc1cc(NCCCn2ccnc2)n2nc(-c3ccc(Cl)cc3)cc2n1	none
Cc1nc2ccccc2nc(=O)c1NNc1ccccc1	MEKK3 PB1 HTS 51[inhibitor] (no result: UBC13 inh, Rce1 inh) | MEKK2wt confirm inactive | MEKK2mut-MEK5 inactive | MEKK3 confirm inactive
O=c1c2cc(Cl)ccc2[nH]c(=S)n1Cc1ccccn1	UBC13 inh inconclusive, MEKK3 PB1 HTS 151 | MEKK2wt confirm inactive | MEKK2mut-MEK5 inactive | MEKK3 confirm inactive
Cc1nn(Cc2ccccc2)c(C)c1NC(=O)CSc1n[nH]c(C)c1[N+](=O)[O-]	MEKK3 PB1 HTS 134 | MEKK2wt confirm inactive | MEKK2mut-MEK5 inactive | MEKK3 confirm inactive
CCn1cc(C(=O)O)c(=O)c2cnc(N3CCN(C(=S)NC(=O)c4ccc(Cl)cc4)CC3)nc21	none
CC(=O)Oc1ccc(/C=C2/SC(=S)N(Cc3ccccc3)C2=O)cc1	none
COc1cccc(-n2c(C)nn(C)c2=O)c1	none
CCCN(C(=O)CCNC(=O)c1ccc(Cl)cc1)c1c(N)n(Cc2ccccc2)c(=O)[nH]c1=O	none (no result: MEKK2mut PB1 HTS, MEKK3 PB1 HTS, Rce1 inh, MEKK2 WT-MEK5)
CC(C)CCN1CC(C(=O)NCc2ccc(F)cc2)CC1=O (configuration not stated)	none
